Results: the supplement of paper PMC9694430
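Further: purified Escherichia coli-expressed rice kinase domain construct.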

Each compound was assayed on LOC_OS01G01410-cb001 (assay: thermal shift delta Tm vs DMSO control; higher = stronger stabilization (binding)). Conditions: 12.5 µM; protein concentration 2 µM.
In short: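 Rice kinase domain constructs, made in E. coli and purified, were placed in 96-well plates at 2 μM in 19.5 μl of 100 mM potassium phosphate pH 7.5, 150 mM NaCl, 10% glycerol and 5 × SYPRO Orange, with compound in DMSO. A temperature ramp from 25°C to 95°C at 0.05°C/s was used for differential scanning fluorimetry. The melting temperature shift is a triplicate mean compared with DMSO-only protein, derived from Boltzmann fits.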
For `Oc1c2ccccc2c2c3c(cccc13)N=N2`, the “thermal shift delta Tm” value was 3.59 °C. With `CSc1cccc(Nc2ncc3cc(-c4c(Cl)cccc4Cl)c(=O)n(C)c3n2)c1` the “thermal shift delta Tm” value was 0.57 °C. With `COc1cc(Nc2ncc(F)c(Nc3ccc4c(n3)NC(=O)C(C)(C)O4)n2)cc(OC)c1OC` [R406 (free base)] the “thermal shift delta Tm” value was 0.61 °C. `Cc1cn(-c2cc(NC(=O)c3ccc(C)c(Nc4nccc(-c5cnccn5)n4)c3)cc(C(F)(F)F)c2)cn1` [Radotinib] was tested, and the “thermal shift delta Tm” value was 0.24 °C. With `CN1CCN(Cc2ccc(-c3cnc4[nH]cc(-c5ccc6[nH]ccc6c5)c4c3)cc2)CC1` the “thermal shift delta Tm” value was 3.79 °C. In the case of `CONC(=O)c1ccccc1Nc1cc(Nc2cc(C)nn2C(C)C)ncc1Cl`, the “thermal shift delta Tm” value is reported as 0.19 °C. With `CNC(=O)c1cc(Oc2ccc(NC(=O)Nc3ccc(Cl)c(C(F)(F)F)c3)c(F)c2)ccn1` [Regorafenib (BAY 73-4506)] the “thermal shift delta Tm” value was 2.09 °C. `c1cc(-c2cnn3cc(-c4ccc(OCCN5CCCCC5)cc4)cnc23)ccn1` [Dorsomorphin 2HCl] was tested, and the “thermal shift delta Tm” value was 4.71 °C. With `CCCCCCCCCC(=O)CC(O)S(=O)(=O)O` (stereo not drawn) [Sodium Houttuyfonate] the “thermal shift delta Tm” value was 0.56 °C. In the case of `CC(C)[C@H](CO)Nc1nc(Nc2cccc(Cl)c2)c2ncn(C(C)C)c2n1` [Purvalanol A], the “thermal shift delta Tm” value is reported as 1.58 °C. In the case of `COc1ccc(Cl)c(Nc2nc3ccccc3nc2NS(=O)(=O)c2cccc(NC(=O)C(C)(C)N)c2)c1` [Pilaralisib (XL147)], the “thermal shift delta Tm” value is reported as 1.63 °C. In the case of `CC(C)Oc1ccc(-c2nn([C@@H](C)c3oc4ccc(F)cc4c(=O)c3-c3cccc(F)c3)c3ncnc(N)c23)cc1F`, the “thermal shift delta Tm” value is reported as 0.45 °C. With `O=C(/C=C/c1ccc2ccccc2n1)c1ccncc1` the “thermal shift delta Tm” value was 0.4 °C.
